The entries come from a sample that favours hits as a whole.
p53 PUMA act: re-activators of the mutant p53 pathway | activation, % at 9.98 µM | SW480 PUMA-promoter luciferase, p53 mutant reactivation | 28,000 compounds, 1.5% hits | AID 624151; in the data active = activation above about 52%
STK33 inh: inhibitors of human STK33 kinase; Q9BYT3; ADP-Glo luminescence, MBP substrate; inhibition, % at 12.5 µM; 27,000 compounds, 0.44% hits; in the data active = inhibition above about 20%
Target sequence (Q9BYT3 whole entry, looked up): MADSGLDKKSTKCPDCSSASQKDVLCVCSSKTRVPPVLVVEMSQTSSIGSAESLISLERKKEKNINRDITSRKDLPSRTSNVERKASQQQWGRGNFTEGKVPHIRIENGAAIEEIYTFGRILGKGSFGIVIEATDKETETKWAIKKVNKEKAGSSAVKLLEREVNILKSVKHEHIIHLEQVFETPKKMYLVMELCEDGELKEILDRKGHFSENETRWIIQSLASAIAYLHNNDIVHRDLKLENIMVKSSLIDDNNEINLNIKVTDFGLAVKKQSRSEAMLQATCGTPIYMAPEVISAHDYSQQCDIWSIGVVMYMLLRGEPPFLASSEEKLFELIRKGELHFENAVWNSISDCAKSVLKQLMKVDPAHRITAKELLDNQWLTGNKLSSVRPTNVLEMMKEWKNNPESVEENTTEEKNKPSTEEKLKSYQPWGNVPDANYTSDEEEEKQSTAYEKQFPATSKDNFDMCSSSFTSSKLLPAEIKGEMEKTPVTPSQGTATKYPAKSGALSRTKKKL
ID4 SMM: ID4 (human) binding. P47928. small molecule microarray, Flag-ID4 binding, fluorescence F/B. calls only. 31,000 compounds, 1.2% hits. AID 624137; call rule not given here;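 also: a binder raises fluorescence above local background on the spot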
NOMO-1 viab: STK33 inhibitor candidate reducing NOMO-1 cell viability | NOMO-1 AML viability, CellTiter-Glo luminescence, 72 h | inhibition, % (test concentration not listed) | 37,000 compounds, 7.5% hits; in the data active = inhibition above about 80%
Each line names hits and unclear results; the compound was inactive in the other large screens.

C[C@H]1CN([C@@H](C)CO)C(=O)c2cccc(NC(=O)c3ccc(-c4nccs4)cc3)c2O[C@H]1CN(C)Cc1ccc(C(=O)Nc2ccccc2N)cc1	NOMO-1 viab 101.3 (no result: p53 PUMA act, STK33 inh, ID4 SMM)
C[C@H]1CN([C@@H](C)CO)C(=O)Cc2cc(NC(=O)Nc3ccc(C(F)(F)F)cc3)ccc2O[C@H]1CN(C)CC1CCCCC1	NOMO-1 viab 129.7 (no result: p53 PUMA act, ID4 SMM)
COc1ccc(NC(=O)COc2ccc(Cl)c(C)c2)c([N+](=O)[O-])c1	p53 PUMA act 74.1
COC(=O)CCc1[nH]c2ccccc2c1Sc1ccccc1	NOMO-1 viab 140.2 (no result: p53 PUMA act, STK33 inh, ID4 SMM)
C[C@H]1CN([C@@H](C)CO)C(=O)c2cc(N(C)C)ccc2O[C@@H]1CN(C)Cc1ccc(Cl)c(Cl)c1	none (no result: p53 PUMA act)
C[C@H](CO)N1C[C@H](C)[C@@H](CN(C)Cc2ccc(Cl)c(Cl)c2)Oc2ccc(NC(=O)Nc3ccc(C(F)(F)F)cc3)cc2C1=O	none (no result: p53 PUMA act, STK33 inh, ID4 SMM)
C[C@@H]1CN([C@@H](C)CO)C(=O)c2cc(NC(=O)CCC(F)(F)F)ccc2O[C@@H]1CN(C)Cc1ccncc1	none (no result: p53 PUMA act, STK33 inh, ID4 SMM)
CC(=O)OC(C)(C)/C=C/C(=O)[C@](C)(O)[C@H]1C(O)C[C@@]2(C)[C@@H]3CC=C4[C@@H](C=C(O[C@@H]5O[C@H](CO)[C@@H](O)[C@H](O)[C@H]5O)C(=O)C4(C)C)[C@]3(C)C(=O)C[C@]12C (stereo partly specified)	NOMO-1 viab 117 (no result: p53 PUMA act)
Cc1noc(C)c1NC(=O)N(C)C[C@@H]1Oc2ccc(NC(=O)Nc3ccccc3)cc2C(=O)N([C@@H](C)CO)C[C@H]1C	none (no result: p53 PUMA act, STK33 inh, ID4 SMM)
Cc1cc(C)c2nc(-c3ccccn3)cc(C(=O)NCCc3ccc(S(N)(=O)=O)cc3)c2c1	none
C[C@@H]1CN([C@@H](C)CO)C(=O)c2cc(NS(=O)(=O)c3ccc(F)cc3)ccc2O[C@@H](C)CCCCO[C@@H]1CN(C)S(=O)(=O)c1ccc(Cl)cc1	none (no result: STK33 inh, ID4 SMM, NOMO-1 viab)
C[C@@H]1CN([C@H](C)CO)C(=O)c2cc(NC(=O)c3ccccc3)ccc2O[C@@H](C)CCCCO[C@H]1CN(C)S(=O)(=O)c1cn(C)cn1	none (no result: STK33 inh, NOMO-1 viab)
OC(Cc1ccccc1)(c1ccccc1)c1ccccc1N=Cc1ccc2c(c1)OCO2 (stereo unspecified)	NOMO-1 viab 91 (no result: p53 PUMA act, STK33 inh, ID4 SMM)
C[C@@H]1CN([C@@H](C)CO)C(=O)c2cc(NC(=O)Nc3ccc(F)cc3)ccc2O[C@H]1CN(C)Cc1ccc(C(F)(F)F)cc1	NOMO-1 viab 113 (no result: p53 PUMA act, ID4 SMM)
Cc1c(O)cc(O)c2c1OC(c1ccccc1)CC2=O (stereo unspecified)	none (no result: p53 PUMA act)
C[C@@H]1CCCCO[C@H](CN(C)C(=O)CCCN(C)C)[C@@H](C)CN([C@@H](C)CO)C(=O)c2cc(NC(=O)CCCN(C)C)ccc2O1	none (no result: STK33 inh, NOMO-1 viab)
COc1ccc(CCNC(=O)c2cc(-c3cccnc3)nc3c(Cl)cccc23)cc1OC	none
C[C@H]1CN([C@@H](C)CO)C(=O)c2cc(NS(=O)(=O)c3ccccc3)ccc2O[C@H]1CN(C)Cc1ccc(Cl)c(Cl)c1	none (no result: p53 PUMA act, ID4 SMM)
Nc1nc(Cl)nc2c1ncn2C1OC(CO)[C@H](O)[C@H]1F (stereo partly specified)	NOMO-1 viab 97 (no result: ID4 SMM)
COc1c2c(cc3oc(=O)ccc13)OC(C)(C)C=C2	none (no result: p53 PUMA act)
CC(=O)Nc1ccc(Br)cc1	none (no result: p53 PUMA act, STK33 inh, ID4 SMM)
CC1(C)Cc2nc(-c3ccccc3)nc(SCC(=O)Nc3ccc(Br)cc3)c2CO1	NOMO-1 viab 101
C[C@@H]1CN([C@H](C)CO)C(=O)c2cc(NC(=O)Nc3ccccc3)ccc2O[C@H]1CN(C)Cc1ccc(C(F)(F)F)cc1	NOMO-1 viab 99.4 (no result: p53 PUMA act, ID4 SMM)
CNC[C@@H]1Oc2ccc(NC(=O)Cc3ccccc3)cc2CC(=O)N([C@H](C)CO)C[C@@H]1C	none
C[C@@H]1CN([C@H](C)CO)C(=O)Cc2cc(NC(=O)NC3CCCCC3)ccc2O[C@@H]1CN(C)Cc1ccc(Oc2ccccc2)cc1	NOMO-1 viab 110.9 (no result: p53 PUMA act, ID4 SMM)
O=C1N(Cc2ccccc2)Cc2ccccc2C[C@]12N=C(c1ccc(OCCCO)cc1)O[C@@H]2c1ccccc1	none (no result: p53 PUMA act, NOMO-1 viab)
COc1ccc(OCC(=O)Nc2ccc3nn(-c4ccc(Cl)cc4)nc3c2)cc1	none
COc1ccc(CN(C)C[C@@H]2OCCCC[C@H](C)Oc3ccc(NC(=O)Nc4c(C)noc4C)cc3C(=O)N([C@@H](C)CO)C[C@H]2C)cc1	none (no result: STK33 inh, NOMO-1 viab)
COc1ccc(CCN2CCC(Nc3nc4ccccc4n3Cc3ccc(F)cc3)CC2)cc1	NOMO-1 viab 114 (no result: p53 PUMA act, ID4 SMM)
CC(C)NC(=O)Nc1ccc2c(c1)CC(=O)N([C@@H](C)CO)C[C@H](C)[C@H](CN(C)S(=O)(=O)c1ccc(Cl)cc1)O2	none (no result: p53 PUMA act, ID4 SMM)
C[C@@H]1CN([C@@H](C)CO)C(=O)c2cc(NC(=O)C3CCCCC3)ccc2O[C@H]1CN(C)Cc1ccc(Oc2ccccc2)cc1	NOMO-1 viab 100 (no result: p53 PUMA act, ID4 SMM)
C[C@@H]1CN([C@@H](C)CO)C(=O)Cc2cc(NC(=O)Cc3ccccc3)ccc2O[C@H]1CN(C)C(=O)Nc1ccccc1	ID4 SMM active (no result: STK33 inh, NOMO-1 viab)
C[C@H]1CN([C@@H](C)CO)C(=O)c2cc(NC(=O)C3CCCCC3)ccc2O[C@H]1CN(C)Cc1ccc2c(c1)OCO2	NOMO-1 viab 92 (no result: p53 PUMA act, ID4 SMM)
C[C@H]1CN([C@@H](C)CO)C(=O)c2cccc(NC(=O)Nc3cccc4ccccc34)c2O[C@H]1CN(C)C(=O)Nc1ccc(C(F)(F)F)cc1	NOMO-1 viab 109 (no result: STK33 inh)
C[C@H](CO)N1C[C@H](C)[C@@H](CN(C)C(=O)Nc2ccccc2)Oc2ccc(NC(=O)Cn3cnnn3)cc2CC1=O	ID4 SMM active (no result: STK33 inh, NOMO-1 viab)

Compound activity (PubChem)
